# MITF inh – blocks human microphthalmia-associated transcription factor; inhibition, % at 2.6 µM; AlphaScreen MITF homodimerization, bead proximity signal; 0.91% of 650,000 active; in the data active means inhibition above about 50%;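 further: 0% = vehicle wells with protein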
# FBW7 activator – human FBW7 E3 ligase activation, primary screen; AlphaScreen FBW7–phospho-cyclin E peptide binding, activator screen; 0.13% of 650,000 active; Q969H0; normalized activity (activation), % at 26.1 µM; AID 1259310; in the data active means normalized activity above about 1.9%;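 further: purified mutant Fbw7 with reduced substrate affinity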
# TEAD-YAP block – TEAD-YAP interaction inhibition | inhibition, % at 9.12 µM | 1.4% of 640,000 active | HEK-TIYL cells, TEAD-Gal4/YAP UAS-luciferase luminescence; in the data active means inhibition above about 32%;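 further: 0% = median of test compound wells and 100% = reference inhibitor wells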
# GPR151 ag – activates the human receptor GPR151. activation, % at 11.2 µM. Q8TDV0. AID 1508602. 1% of 650,000 active. PathHunter beta-arrestin GPR151 cells, luminescence; in the data active means activation above about 4.9%;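 further: 0% = median of compound wells and 100% = cells with positive control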
# Target sequence (Q8TDV0 whole entry, looked up): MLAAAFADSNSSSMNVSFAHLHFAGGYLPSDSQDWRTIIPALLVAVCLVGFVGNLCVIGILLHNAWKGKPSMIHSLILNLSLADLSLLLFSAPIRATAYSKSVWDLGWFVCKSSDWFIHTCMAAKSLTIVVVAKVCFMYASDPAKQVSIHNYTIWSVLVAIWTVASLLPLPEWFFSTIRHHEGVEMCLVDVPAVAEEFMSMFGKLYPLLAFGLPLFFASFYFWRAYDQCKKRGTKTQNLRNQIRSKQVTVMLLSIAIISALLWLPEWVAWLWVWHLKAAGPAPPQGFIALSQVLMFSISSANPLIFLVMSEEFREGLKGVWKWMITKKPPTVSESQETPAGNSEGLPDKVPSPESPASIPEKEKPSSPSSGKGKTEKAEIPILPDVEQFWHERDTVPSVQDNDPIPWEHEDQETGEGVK
# MITF inh conf – confirmation of human MITF inhibitors; shares compounds with MITF inh; AlphaScreen MITF homodimerization, biotin/His-MITF beads; inhibition, % at 2.6 µM; 16% of 4,700 active;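 active means inhibition above a cutoff derived from the DMSO control wells, cut at about 28% in these data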;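 further: 0% = MITF dimer wells with DMSO only; inhibitors lower the bead chemiluminescence by keeping MITF from dimerizing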
# AlphaScreen DR – optically interferes with AlphaScreen signal in dose response; shares compounds with MITF inh; AlphaScreen optical interference counterscreen, cell-free; IC50, µM; 6% of 480 active; AID 1259373; call rule not given here
# AlphaScreen intf2 – AlphaScreen optical interference, counter-screen; shares compounds with MITF inh; LysRS AlphaScreen counterscreen, signal interference, triplicate; inhibition, % at 2.6 µM; 7.6% of 4,700 active; AID 1259376;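 active means inhibition above a cutoff derived from the DMSO control wells, cut at about 30% in these data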
# * hit, by the source's call; / = no result given. Sampled rows, rich in hits. Any-hit rate of the full collection: about 3.4%.
SMILES,MITF inh,FBW7 activator,TEAD-YAP block,GPR151 ag,MITF inh conf,AlphaScreen intf2,others
Clc1ccc(CN2CCN(C3CCCCCC3)CC2)cc1,73.7*,0.5,-2.8,-0.5,-5.1,3.5,
O=C(CSc1nnc2ncccn12)Nc1ccc(OCc2ccccc2)cc1,2.4,0.1,10.1,0.5,/,/,
CCOC(=O)c1ccc(N2C(=O)C(=O)/C(=C(\O)c3ccc(OC)cc3)C2c2ccccc2[N+](=O)[O-])cc1 (stereo not given),52.2*,0.4,-20.2,-4.9,12.3,11.2,
N#C/C(=C\Nc1ccc(C(N)=O)cc1)c1nc(-c2ccc3ccccc3c2)cs1,3.4,0.0,-4.1,2.8,/,/,
CN(C)c1ncc(CN2CCN(Cc3ccc(F)cc3)C(CCO)C2)s1 (stereo not given),-2.0,0.1,-6.6,3.7,/,/,
CN(C)c1nc2nonc2nc1N,-7.8,0.2,-8.0,-1.3,/,/,
O=c1[nH]c2ccccc2n1CN1CCOCC1,89.8*,0.1,-2.8,1.7,5.5,11.2,
O=[N+]([O-])c1ccccc1OCCOCCOc1cccc2cccnc12,68.5*,0.6,-4.2,2.8,8.3,15.7,
O=C(CCc1ccco1)Nc1ccc(-c2cn3c4c(nnc3n2)CCCC4)cc1,71.9*,-0.4,-12.8,1.7,57.8*,-4.8,AlphaScreen DR=>6.48
O=C(NCC1CCC2(CCN(Cc3cnc(-c4ccccc4)s3)CC2)O1)c1cccnc1 (stereo not given),70.5*,-0.2,25.7,-0.1,-3.9,-7.8,
CCOc1ccc(CN(CCc2ccc3c(c2)OCO3)Cc2cccc3ccccc23)cc1,52.5*,0.5,-2.4,-1.2,-5.2,-8.7,
O=C(COc1ccc(N2CCN(c3ccccn3)CC2)nn1)NCc1ccc2c(c1)OCO2,-18.4,0.1,15.2,-1.4,/,/,
COc1ccccc1CN1CCN(Cc2cccc3ccccc23)CC1,85.5*,-0.3,6.6,-1.9,3.8,11.8,
CCC(C)c1ccccc1OCCCCN1CCOCC1 (stereo not given),51.0*,0.0,-2.0,0.3,-8.4,-6.5,
CCCCC/C=C\CCCCCCCCCCCCC(=O)O,-17.1,/,/,0.0,/,/,
O=C(NCc1ccccc1Cl)c1nnc(-c2ccncc2)o1,-2.6,-0.6,0.2,1.3,/,/,
COc1ccc(CN2CCN(CCOCCO)CC2)cc1,14.5,0.1,5.5,1.5,/,/,
CC(C)[C@@H]1NC(=O)[C@H]2CN(C(=O)NC3CCCCC3)CCN2C1=O,71.3*,-0.2,-3.3,1.1,68.2*,-11.5,AlphaScreen DR=>6.48
COc1ccc(CN2CCN(Cc3cc(OC)c(OC)cc3OC)CC2)cc1,75.7*,-0.2,-0.3,0.7,10.3,19.5,
Cc1cccc(C)c1NC(=S)N(CCCN1CCCCC1)Cc1cccs1,-8.3,-0.1,8.6,-0.8,/,/,
Cc1nn(-c2ccccc2)c2sc(C(=O)N3C(=O)c4cccc(N)c4C3=O)cc12,0.5,0.0,10.0,-0.1,/,/,
C/C(=N\NC(=O)c1cc([N+](=O)[O-])cc([N+](=O)[O-])c1)C1CC1,-9.4,0.2,3.5,-0.7,/,/,
OCc1cccc(-c2cnc3ccc(NCc4cccs4)nn23)c1,12.4,-0.1,-1.4,-0.9,/,/,
O=C(c1ccc2nc(-c3ccco3)c(-c3ccco3)nc2c1)N1CCSCC1,87.2*,-0.4,14.7,-0.5,72.3*,7.0,AlphaScreen DR=>6.48
COc1ccccc1CNc1nc2ccccc2n1CCN1CCOCC1,-11.7,0.1,-25.8,0.9,/,/,
SMILES,MITF inh,FBW7 activator,TEAD-YAP block,GPR151 ag,MITF inh conf,AlphaScreen intf2,others
CC(C)c1ccc(/C=C2\CC/C(=C\C=N\N(C)C)C2=O)cc1,-12.8,0.0,-5.8,-0.7,/,/,
COc1ccc(CCNC(=O)c2ccnc(N3CCOCC3)c2)cc1,7.0,0.3,10.8,0.5,/,/,
Cn1c(Nc2nc(NC3CCN(Cc4ccccc4)CC3)c3ncn(-c4ccsc4)c3n2)nc2ccccc21,1.1,-0.2,19.3,-1.0,/,/,
c1ccc(-c2nc(NCCCn3ccnc3)cc(-c3ccncc3)n2)cc1,44.5,-0.7,-4.4,-1.5,/,/,
CC1=C(C(=O)OC2CCC(C)CC2)C(c2ccccc2Cl)NC(=O)N1 (stereo not given),80.7*,0.3,-6.5,-1.2,10.8,19.7,
COc1cc(OC)c(OC)cc1CN1CCN(CC2CC3C=CC2C3)CC1 (stereo not given),56.9*,-0.2,-4.4,0.9,-6.4,-8.2,
CNC(=S)Nc1cccc(S(=O)(=O)N2CCCC2)c1,6.9,0.0,4.0,0.9,/,/,
O=C(CSc1nnnn1C1CCCC1)c1ccccc1F,116.2*,0.0,-61.6,-1.5,-7.9,23.8,
O=C(COC(=O)CSCc1ccc(Cl)c(Cl)c1)NC(=O)NC1CCCC1,14.5,0.2,-0.2,-1.5,/,/,
CC1CN(CCOCCOc2ccccc2-c2ccccc2)CC(C)O1 (stereo not given),71.5*,-0.1,-8.9,1.6,17.1,29.7,
O=c1[nH]cc(N=Cc2ccc([N+](=O)[O-])o2)c(=O)[nH]1,84.6*,-0.5,-7.3,-0.7,63.7*,-20.1,AlphaScreen DR=>6.48
COc1cccc(CN2CCN(C(=O)c3cccnc3)CC2)c1OC,76.9*,-0.2,-0.2,-1.2,9.3,11.3,
COc1ccc(/C=C/C(=O)Nc2cccc([N+](=O)[O-])c2)cc1OC,11.2,0.0,-2.7,0.8,/,/,
CC[C@H](C)[C@@H]1NC(=O)[C@H]2CN(C(=O)NCc3ccccc3)CCN2C1=O,74.3*,-0.1,9.1,-0.7,66.3*,-7.0,AlphaScreen DR=>6.48
COc1cc(OC)c(CN2CCCC(O)C2)cc1Br (stereo not given),54.3*,1.6,5.3,-1.3,33.4*,-3.6,AlphaScreen DR=>6.48
CC1CCN(Cc2nnnn2CCCC(=O)NCCc2cccc(Cl)c2)CC1,65.1*,0.4,5.0,1.4,-0.1,12.8,
c1ccc(COc2ccccc2OCCCCNCCN2CCOCC2)cc1,-9.7,-0.1,-9.9,0.0,/,/,
COc1cccc(/C=N/NS(=O)(=O)c2ccc(C)cc2)c1,77.1*,0.0,0.4,0.7,-3.4,-7.1,
COc1ccc(OC)c(CN2CCN(Cc3ccccc3F)CC2)c1,77.1*,-0.3,-6.2,1.5,-4.1,-1.7,
COc1cc(OC)c(OC)cc1CN1CCSCC1,40.4,-0.1,-5.1,0.3,/,/,
CCc1ccc(CNc2ccc(N3CCOCC3)c(C(=O)O)c2)cc1,51.6*,0.2,-4.1,-0.3,0.3,14.9,
COc1ccc(C(=O)OCC(=O)OC(C)(C)C)cc1[N+](=O)[O-],-9.0,0.0,9.3,0.6,/,/,
Cc1cc(C)cc(NC(=O)CSc2nccn2C)c1,5.9,0.6,-5.4,-1.8,/,/,
Cc1ccc(C(NC(=O)/C=C\c2ccc3c(c2)OCO3)C(=O)Nc2ccc3c(c2)OCO3)cc1 (stereo not given),67.9*,0.0,11.8,1.5,-21.5,-0.3,
COC(=O)c1c(N)n(-c2cccc(Cl)c2)c2nc3ccccc3nc12,8.3,0.0,0.9,-1.1,/,/,
